Tau fluor counter – counter-screen for tau fibril formation inhibitors | tau K18 P301L Alexa594 fluorescence, heparin fibrillization | Potency, µM (series often up to 57.7 µM), without a hit: at the top dose activity change, negative = decrease | 280,000 tested, 0.93% active | AID 1463; note: nearly all actives have a fitted effect of over 55% in size
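Human tau K18 P301L (15 uM unlabeled, 0.24 uM Alexa 594-labeled) in 100 mM sodium acetate pH 7 with 20 uM heparin, 6 hr at 37 C. ThT 30 uM added, 1 hr ambient; Alexa 594 FP and total fluorescence read at 555/632 nm.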
Tau fibril FP – inhibitors of human tau fibril formation; 280,000 tested, 0.39% active; K18 P301L tau heparin fibrillization, Alexa594 FP, 6 h; AID 1468; Potency, µM (doses to about 57.7 µM), inactives show at the highest dose activity, negative = inhibition, usual class: inhibitors; P10636; note: nearly all actives have a fitted effect of over 55% in size
Target sequence (P10636 561-689 P618L limits assumed): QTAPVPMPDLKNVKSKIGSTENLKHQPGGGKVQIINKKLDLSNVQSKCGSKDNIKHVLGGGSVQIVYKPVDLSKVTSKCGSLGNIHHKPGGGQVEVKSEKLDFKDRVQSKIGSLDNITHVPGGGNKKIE
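Compound effects on tau fibrillization are measured by Alexa 594 fluorescence polarization (ex 555, em 632 nm). K18 P301L tau is used at 15 uM with 0.24 uM labeled tracer, and 20 uM heparin induces aggregation over 6 hr at 37 C.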
GoLoco inh red – RGS12 GoLoco-Gai1 interaction inhibition. Potency, µM (highest dose often 61.6 µM), for the others: at the top dose activity, negative = inhibition, most hits filed as inhibitors. 230,000 tested, 0.44% active. AID 880. Gai1:RGS12 GoLoco peptide FP, rhodamine, 10 min; active = well fitted inhibition curve with a large enough effect, not every such curve was filed as active; inactive = no such curve, though single readings can be large or run the other way; note: nearly all actives have a fitted effect of over 30% in size
Target sequence (P63096 whole entry, looked up): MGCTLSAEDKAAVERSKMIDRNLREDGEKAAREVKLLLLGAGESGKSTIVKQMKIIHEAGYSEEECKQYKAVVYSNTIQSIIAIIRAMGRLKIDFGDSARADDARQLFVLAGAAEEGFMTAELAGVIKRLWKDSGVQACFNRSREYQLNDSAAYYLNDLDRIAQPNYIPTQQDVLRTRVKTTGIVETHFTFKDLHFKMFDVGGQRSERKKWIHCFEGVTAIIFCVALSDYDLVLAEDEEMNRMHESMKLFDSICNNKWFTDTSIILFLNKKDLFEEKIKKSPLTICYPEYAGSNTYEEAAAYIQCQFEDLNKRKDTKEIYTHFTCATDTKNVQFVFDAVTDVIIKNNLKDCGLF
TR SRC2 fluor cs – Texas Red fluorescence interference in TRb-SRC2 counter-screen; TRb/SRC2 Texas Red total fluorescence interference; Potency, µM (titrated, usually from 106 µM), for inactives: at the highest dose fluorescence change, negative = quenching; 280,000 tested, 0.29% active; active = well fitted curve in either direction with a large enough effect; inconclusive = small, poorly fitted or top-dose-only effect
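Human TRb ligand-binding domain at 0.6 uM with 20 nM Texas Red SRC2 peptide in Tris buffer containing 1 uM T3 and 5% DMSO, incubated with compound 5 h at ambient temperature. Total fluorescence (555/632 nm) calculated as parallel + 2 × perpendicular.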
TRb SRC2 PPI – inhibitors of human thyroid hormone receptor beta-SRC2 interaction | P10828 | TRbeta-SRC2 peptide binding, fluorescence polarization; receptor liganded with 1 µM T3 | Potency, µM (titrated, usually from 106 µM), inactives show at the top dose activity change, negative = inhibition, hits mostly inhibitors | 280,000 tested, 0.065% active | AID 1469;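 note: plate controls were bound peptide for no effect and peptide without receptor for full effect; nearly all actives have a fitted effect of over 50% in size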
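TRb LBD 0.6 uM + Texas Red SRC2 peptide 20 nM, 1 uM T3, Tris buffer w/ 5% DMSO; compound pinned, 5 h RT; FP read ex 555/em 632; normalized to unbound and bound controls.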
Tau fibril ThT – blocks human tau fibril formation measured by thioflavin T; P10636; recombinant tau K18 P301L (four-repeat tau fragment), heparin-induced fibrillization, ThT fluorescence; 270,000 tested, 2.1% active; Potency, µM (doses to about 57.4 µM), without a hit: at the highest dose activity, negative = inhibition, actives largely listed as inhibitors; AID 1460; note: nearly all actives have a fitted effect of over 55% in size
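In this qHTS, human K18 P301L tau is incubated with compound and heparin for 6 hr at 37 C, and Thioflavin T fluorescence then reports fibril load.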
Active calls of the source: *; ? = inconclusive; . = not tested or not shown; [ ] = another dose, or the depositor's remark. An excerpt weighted towards active compounds, which were near 3.1% of everything screened. Unless noted, calls come from the whole dose curve; as a rule, active = well fitted curve in the direction sought with a large enough effect; inconclusive = small, poorly fitted or top-dose-only effect, or another doubt; inactive = no such curve, though single readings can be large; an effect the other way counts as inactive or inconclusive. Unless noted, % is set by controls: 0 for no effect and ±100 for the full control effect; potency is the fitted concentration of half-maximal effect.

SMILES | Tau fluor counter | Tau fibril FP | GoLoco inh red | TR SRC2 fluor cs | TRb SRC2 PPI | Tau fibril ThT
Cc1oc2c(c1C(=O)c1ccccc1)C(=O)C(=O)c1ccccc1-2 | -22% | ? | 5% | 0% | ? | 7.9µM*
O=C1C=C(N2CCN(c3ccccn3)CC2)C(=O)c2c(O)ccc(O)c21 | . | . | 6%[14.2 µM] | . | . | .
CCCCN(CC)c1nc(N)c2c(N)nc(OCC)cc2c1C#N | 16µM*[quencher] | 12% | 14% | -4% | -5% | ?
CCNc1ccc(Br)cc(C(=O)/C=C/c2ccc3c(c2)OCO3)c1=O | ? | ? | 28% | -18% | -6% | 11µM*
CC1=C(C(=O)N2CCOCC2)C(c2cccs2)NC(=O)N1 (stereo not drawn) | 7% | 5% | 0% | -1% | 3% | 2%
NS(=O)(=O)c1ccc(N=C2C(=O)Nc3ccccc32)cc1 | -14% | ? | 7%[14.2 µM] | 0% | 5% | ?
O=C(/C=C/c1ccc(Cl)cc1Cl)n1cccn1 | -7% | ? | -6% | -2% | -9% | 7.9µM*
CCN(CC)CCNC(=O)c1cn(-c2ccccc2)nc1-c1cccs1 | -21% | -15% | 2% | 0% | 8% | -2%
Cc1ccc(Nc2nc(-c3ccccc3)nc3ccccc23)cc1 | 10µM*[quencher] | 18µM* | . | -7% | 1% | ?
COc1ccc(C2/C=C\CN(C(=O)Nc3ccccc3-c3ccccc3)CC(=O)N2Cc2ccc(F)cc2)cc1 (stereo not drawn) | -5% | 2% | 10% | -1% | 2% | -11%
Cc1ccc2onc(CC(=O)Nc3cccc(C(F)(F)F)c3)c2c1 | -2% | -4% | . | 4% | -2% | -2%
CCn1c(C)nc2cc(C(=O)N=Nc3c(O)[nH]c4ccccc34)ccc21 | -10% | 2% | 4% | -1%[53 µM] | -3%[53 µM] | ?
Cc1ccc(C)c(NC(=O)C(=O)NCCc2csc3nc(-c4ccccc4C)nn23)c1 | -20% | -5% | . | 22µM*[quencher] | -15% | -3%
Cn1nc(C(=O)Nc2ccc(S(=O)(=O)NCc3ccco3)cc2)c2ccccc2c1=O | ? | ? | 10% | -2% | 5% | -9%
Cc1ccc(C)c(NC(=O)c2cc(-c3cccnc3)nc3ccccc23)c1 | -7% | -3% | 7% | -5% | 1% | -9%
O=C(O)C(C(=O)/C=C/c1ccco1)=C1SCCS1 | -16% | ? | 0% | -10% | -7% | 16µM*
CC(=O)N(C)C1=C(O)c2ccccc2C(=O)C1=O | -21% | ? | -1% | -3% | 5% | 28µM*
O=C(CCc1ccccc1)Nc1ncn[nH]1 | 2% | 3% | 14% | -1% | -1% | -2%
CN(C)NC(=S)Nc1ccc2nc(-c3ccccn3)c(-c3ccccn3)nc2c1 | -19% | ? | 1% | 0% | -10% | ?
CCc1sc(/C=C(/C#N)C(N)=S)cc1[N+](=O)[O-] | ? | ? | 124% | -14% | 10% | 28µM*
Cc1cc(OCCOCCN(C)CCO)cc(C)c1Cl | -2% | -7% | 5% | 2% | -4% | -5%
O=C(N/N=C/c1ccc(OC(=O)c2ccccc2)c([N+](=O)[O-])c1)c1ccc(O)cc1 | ? | -12% | 5% | -14% | -8% | 8.9µM*
CCOC(=O)/C(C)=C1\NC(C)(C)Cc2ccccc21 | -8% | ? | 28µM* | -3% | 5% | ?
Cc1cc2ccccn2c1C(=O)c1ccc(N/N=C/c2ccc(C(=O)O)cc2)c([N+](=O)[O-])c1 | -28% | -6% | 22% | -7% | -1% | 3.2µM*
CCOC(=O)c1c(C)[nH]c(C=Nc2ccc(OC)cc2)c1O | -25% | 8% | 3% | -2% | -9% | ?
SMILES | Tau fluor counter | Tau fibril FP | GoLoco inh red | TR SRC2 fluor cs | TRb SRC2 PPI | Tau fibril ThT
O=C(Nc1cc(Cl)cc(Cl)c1)c1cccc(OC(F)F)c1 | ? | 20µM* | 8% | 1% | -14% | ?
N/C(=C\C(=O)c1cc(Cl)ccc1O)C(Cl)(Cl)Cl | -25% | ? | 7% | -5% | 0% | 18µM*
Cc1cc(C)c2c(=O)c(/C=C3\NC(=S)NC3=O)coc2c1 | 12% | -1% | 28% | -1% | -6% | .
COC(=O)C(C)Sc1ncnc2c1c(-c1ccccc1)cn2-c1ccc(OC)cc1 (stereo not drawn) | -21% | -19% | -5% | 2% | 11% | -11%
CCOC(=O)c1c(N)sc(C(N)=O)c1C | 1% | -3% | 12% | 0% | -11% | -8%
CSCCC(NC(=O)C1CCC(C)CC1)C(=O)NCCN1CCOCC1 (stereo not drawn) | ? | 1% | . | -1% | -2% | ?
CCc1cc(SC#N)ccc1N | -18% | ? | 7% | -1% | -2% | 13µM*
CCN(Cc1cc2ccc(C)cc2[nH]c1=O)C(=O)c1ccncc1 | 3% | 7% | 6% | 0% | 2% | -13%
COc1ccc(N2CCN(S(=O)(=O)c3ccc(Cl)c(C(F)(F)F)c3)CC2)cc1 | -11% | -11% | -2% | 0% | 2% | -4%
CCOc1ncccc1C(=O)Nc1nnc(C(CC)CC)s1 | -12% | -1% | 4% | 1% | 2% | -6%
O=C1OC(/C=C/c2ccccc2)=NC/1=C\c1cccnc1 | 2% | 3% | 9% | 1% | 0% | -1%
COc1cc(/C=C2\S/C(=N/S(=O)(=O)Cc3ccccc3)NC2=O)c([N+](=O)[O-])cc1OC | -27% | -8% | 11% | -5% | -1% | ?
CCOC(=O)c1c(C)[nH]c(N=Nc2ccc(OC)cc2)c1C | 3.2µM*[quencher] | ? | 0% | 0% | 1% | .
O=[N+]([O-])c1ccc(-n2nnnc2-c2ccccc2)c([N+](=O)[O-])c1 | 11µM*[quencher] | ? | 10% | -4% | 2% | 14µM*
O=C(O)CC(NNC(=O)c1ccccc1)C(=O)Nc1ccc([N+](=O)[O-])cc1 (stereo not drawn) | ? | -8% | 3% | -1% | -10% | .
O=C1NN=C(c2ccc(Cl)cc2)CC1c1cccc(Cl)c1 (stereo not drawn) | -18% | 5% | 10% | -1% | -22% | -5%
N#C/C(=N/Nc1ccc(OC(F)(F)F)cc1)C(N)=S | ? | 4% | 1% | -4% | -2% | 6.3µM*
COc1nc(Nc2ccc(O)cc2)nc(OC(C(F)(F)F)C(F)(F)F)n1 | ? | 7% | 0% | -4% | -8% | 4%
CC(=O)N1CCN(c2cc(N3CCc4ccccc4C3)c(F)cc2[N+](=O)[O-])CC1 | -23% | 3% | 13% | -3% | -3% | 16µM*
COc1ccc(OCC(=O)N/N=C/c2ccc(N(C)C)cc2)cc1 | ? | ? | -11% | -3% | 5% | 2.5µM*
Cc1ccnc(NC(=S)NC(=O)/C=C/c2ccco2)c1 | -24% | 0% | 43% | -7% | -11% | ?
Cc1cc(Br)ccc1-n1[nH]c(C)c(C=Nc2cccc3nsnc23)c1=O | ? | ? | 16% | -4% | ? | 14µM*

From PubChem BioAssay
